Assay results reported in PubChem BioAssay AID1159580 (chemical genetic matrix, 2015).
The campaign covered roughly 5,500 compounds. About 2,000 (36%) were called active. Another 18% or so got no clear call; they are omitted. Cut-off read from the data, not from the text of the source: active = normalized growth mostly below about 0.91 (no sharp cut-off); inconclusive = no clear call, values can overlap the other calls; inactive = mostly above about 0.92. This is one part of the list.

Assay: chemical genetic growth profiling, strain panel (AID 1159580);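 note: tested at 20 µM; growth read once vehicle control cultures reached saturation at 30 °C; 1 = growth at the plate median or of vehicle wells; lower values mean less growth of the strain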
Conditions: growth OD

Measured: normalized growth

CCOC(=O)[C@H](CCc1ccccc1)N[C@@H](C)C(=O)N1[C@H](C(=O)O)C[C@@H]2CCC[C@@H]21
inactive: S. cerevisiae deletion strains, locus YJR075W, strain HOC1, active compounds read low 0.998 | S. cerevisiae deletion strains, locus YKL009W, strain mrt4, active compounds read low 1.01 | S. cerevisiae deletion strains, locus YKL068W, active compounds read low 1.02 | S. cerevisiae deletion strains, locus YKL085W, strain MDH1 (second series), active compounds read low 1.02 | S. cerevisiae deletion strains, locus YKL085W, strain MDH1, active compounds read low 1.02 | S. cerevisiae deletion strains, locus YKL160W, strain elf1, active compounds read low 0.981 | S. cerevisiae deletion strains, locus YKL190W, strain CNB1, active compounds read low 1.01 | S. cerevisiae deletion strains, locus YKR001C, strain vps1, active compounds read low 1.02 | S. cerevisiae deletion strains, locus YKR026C, strain gcn3, active compounds read low 0.98 | S. cerevisiae deletion strains, locus YKR091W, strain srl3, active compounds read low 0.985 | S. cerevisiae deletion strains, locus YLL001W, strain dnm1, active compounds read low 0.989 | S. cerevisiae deletion strains, locus YLL026W, active compounds read low 0.991 | S. cerevisiae deletion strains, locus YLL041C, strain sdh2, active compounds read low 0.982 | S. cerevisiae deletion strains, locus YLR027C, strain aat2, active compounds read low 0.992 | S. cerevisiae deletion strains, locus YLR039C, strain RIC1, active compounds read low 1.06 | S. cerevisiae deletion strains, locus YLR058C, strain SHM2, active compounds read low 1.01 | S. cerevisiae deletion strains, locus YLR102C, strain apc9, active compounds read low 1.02 | S. cerevisiae deletion strains, locus YLR113W, strain HOG1, active compounds read low 0.98 | S. cerevisiae deletion strains, locus YLR221C, strain rsa3, active compounds read low 1 | S. cerevisiae deletion strains, locus YLR258W, strain gsy2, active compounds read low 0.991 | S. cerevisiae deletion strains, locus YLR262C, strain YPT6 (second series), active compounds read low 0.967 | S. cerevisiae deletion strains, locus YLR262C, strain YPT6, active compounds read low 1.08 | S. cerevisiae deletion strains, locus YLR268W, strain sec22, active compounds read low 1.02 | S. cerevisiae deletion strains, locus YLR320W, strain mms22, active compounds read low 0.975 | S. cerevisiae deletion strains, locus YLR330W, strain CHS5, active compounds read low 1.01 | S. cerevisiae deletion strains, locus YLR342W, strain FKS1 (second series), active compounds read low 1.02 | S. cerevisiae deletion strains, locus YLR342W, strain FKS1, active compounds read low 0.989 | S. cerevisiae deletion strains, locus YLR357W, strain rsc2, active compounds read low 0.978 | S. cerevisiae deletion strains, locus YLR370C, strain arc18, active compounds read low 0.98 | S. cerevisiae deletion strains, locus YLR371W, strain rom2, active compounds read low 1.01 | S. cerevisiae deletion strains, locus YLR384C, strain iki3, active compounds read low 0.984 | S. cerevisiae deletion strains, locus YLR418C, strain cdc73, active compounds read low 1.06 | S. cerevisiae deletion strains, locus YML016C, strain PPZ1, active compounds read low 1.02 | S. cerevisiae deletion strains, locus YML032C, strain rad52, active compounds read low 1.02 | S. cerevisiae deletion strains, locus YML120C, strain ndi1, active compounds read low 0.993 | S. cerevisiae deletion strains, locus YML124C, strain tub3, active compounds read low 1.02 | S. cerevisiae deletion strains, locus YMR058W, strain fet3, active compounds read low 0.99 | S. cerevisiae deletion strains, locus YMR078C, strain ctf18, active compounds read low 1.03 | S. cerevisiae deletion strains, locus YMR125W, strain sto1, active compounds read low 0.976 | S. cerevisiae deletion strains, locus YMR129W, active compounds read low 0.979 | S. cerevisiae deletion strains, locus YMR205C, strain PFK2, active compounds read low 0.981 | S. cerevisiae deletion strains, locus YMR223W, strain ubp8, active compounds read low 1.02 | S. cerevisiae deletion strains, locus YMR231W, strain pep5, active compounds read low 0.978 | S. cerevisiae deletion strains, locus YMR263W, strain SAP30, active compounds read low 1.02 | S. cerevisiae deletion strains, locus YMR307W, strain GAS1, active compounds read low 1.04 | S. cerevisiae deletion strains, locus YNL067W, strain RPL9B, active compounds read low 1.01 | S. cerevisiae deletion strains, locus YNL071W, strain lat1, active compounds read low 0.975 | S. cerevisiae deletion strains, locus YNL128W, strain TEP1, active compounds read low 1 | S. cerevisiae deletion strains, locus YNL153C, strain GIM3, active compounds read low 1.01 | S. cerevisiae deletion strains, locus YNL183C, strain NPR1, active compounds read low 0.968 | S. cerevisiae deletion strains, locus YNL209W, strain ssb2, active compounds read low 0.981 | S. cerevisiae deletion strains, locus YNL233W, strain BNI4, active compounds read low 1 | S. cerevisiae deletion strains, locus YNL248C, strain rpa49, active compounds read low 0.986 | S. cerevisiae deletion strains, locus YNL250W, strain rad50, active compounds read low 1.03 | S. cerevisiae deletion strains, locus YNL271C, strain bni1, active compounds read low 1.02 | S. cerevisiae deletion strains, locus YNL298W, strain CLA4, active compounds read low 1.03 | S. cerevisiae deletion strains, locus YNL307C, strain MCK1, active compounds read low 1.02 | S. cerevisiae deletion strains, locus YNL322C, strain KRE1 (second series), active compounds read low 0.982 | S. cerevisiae deletion strains, locus YNL322C, strain KRE1, active compounds read low 1.01 | S. cerevisiae deletion strains, locus YNR049C, strain mso1, active compounds read low 0.985 | S. cerevisiae deletion strains, locus YNR052C, strain pop2, active compounds read low 1.01 | S. cerevisiae deletion strains, locus YOL006C, strain TOP1, active compounds read low 1.03 | S. cerevisiae deletion strains, locus YOL012C, strain htz1 1.2 | S. cerevisiae deletion strains, locus YOL147C, strain pex11, active compounds read low 1.01 | S. cerevisiae deletion strains, locus YOR001W, strain rrp6, active compounds read low 0.997 | S. cerevisiae deletion strains, locus YOR061W, strain CKA2, active compounds read low 1.01 | S. cerevisiae deletion strains, locus YOR069W, strain VPS5, active compounds read low 1 | S. cerevisiae deletion strains, locus YOR070C, strain gyp1, active compounds read low 0.991 | S. cerevisiae deletion strains, locus YOR080W, strain dia2, active compounds read low 0.982 | S. cerevisiae deletion strains, locus YOR083W, strain WHI5, active compounds read low 0.984 | S. cerevisiae deletion strains, locus YOR106W, strain vam3, active compounds read low 1.01 | S. cerevisiae deletion strains, locus YOR136W, strain idh2, active compounds read low 1.02 | S. cerevisiae deletion strains, locus YOR144C, strain elg1, active compounds read low 1.02 | S. cerevisiae deletion strains, locus YOR184W, strain ser1, active compounds read low 1.03 | S. cerevisiae deletion strains, locus YOR231W, strain MKK1, active compounds read low 0.983 | S. cerevisiae deletion strains, locus YOR265W, strain rbl2, active compounds read low 0.979 | S. cerevisiae deletion strains, locus YOR270C, strain vph1, active compounds read low 1.03 | S. cerevisiae deletion strains, locus YOR290C, strain snf2, active compounds read low 0.988 | S. cerevisiae deletion strains, locus YOR316C, strain cot1, active compounds read low 1.02 | S. cerevisiae deletion strains, locus YPL051W, strain arl3, active compounds read low 0.987 | S. cerevisiae deletion strains, locus YPL055C, strain LGE1, active compounds read low 1.02 | S. cerevisiae deletion strains, locus YPL078C, strain atp4, active compounds read low 0.977 | S. cerevisiae deletion strains, locus YPL106C, strain sse1, active compounds read low 0.988 | S. cerevisiae deletion strains, locus YPL240C, strain hsp82, active compounds read low 0.984 | S. cerevisiae deletion strains, locus YPL241C, strain CIN2, active compounds read low 0.999 | S. cerevisiae deletion strains, locus YPL256C, strain CLN2, active compounds read low 0.973 | S. cerevisiae deletion strains, locus YPR119W, strain clb2, active compounds read low 1.01 | S. cerevisiae deletion strains, locus YPR141C, strain kar3, active compounds read low 1.03 | S. cerevisiae deletion strains, locus YPR163C, strain tif3, active compounds read low 1.01 | S. cerevisiae deletion strains, locus YPR167C, strain met16, active compounds read low 1.02 | S. cerevisiae deletion strains, strain wtn01, active compounds read low 1.02 | S. cerevisiae strains, strain wild type, active compounds read low 1.01
